Compounds without any hit were thinned out: in the full panel of roughly 79,000, 15% have a hit. Values without a mark were called inactive. Active and inactive are the calls of the source. Cut-off read from the data, not from the text of the source: active = growth inhibition above about 70%; inactive = the rest.
Assay: NCI Yeast Anticancer Drug Screen. Data for the cln2 rad14 strain (AID 165);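 note: 0% = growth equal to vehicle treated cultures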
Details: S. cerevisiae cln2 rad14 strain, hits give high values
Description: Growth inhibition of yeast strains with defined genetic alterations is measured as a screen for potential anti-cancer activity. Selected strains with alterations in DNA damage repair or cell cycle control were exposed to compounds and growth inhibition was measured relative to vehicle treated controls. The strain used in this assay is cln2 rad14

[1] = at 5.0 µM (retest, dose inferred, filed as 0.5)
[2] = at 50.0 µM (retest, dose inferred, filed as 5.0)

Row | SMILES | growth inhibition [1] [%] | growth inhibition [2] | growth inhibition (at 50.0 µM)
1 | COc1ccc2c(c1)C(=O)c1ccccc1C2 | -18 | 4% | -19.8%
2 | FC(F)(F)c1cc(NC(=S)N2c3ccccc3-n3cccc3C2c2cccnc2)cc(C(F)(F)F)c1 (configuration not stated) | -10 | 21% | 43.6%
3 | Cc1cc(I)ccc1N | 46 | 93% (active) | 62.1%
4 | Cc1ccc(Nc2nc3c(=O)n(C)c(=O)n(C)c3nc2Nc2ccc(C)cc2)cc1 | -14 | 11% | 79.3% (active)
5 | O=C1OC(CCl)CN1/N=C/c1ccc([N+](=O)[O-])o1 (configuration not stated) | 4 | 73% (active) | 47.1%
6 | Cc1ccc(NN(NC(=O)OC(C)C)C(=O)OC(C)C)cc1 | 14 | 27% | 28.6%
7 | CN(N=O)N1C(=O)SCC(c2ccccc2)(c2ccccc2)C1=O | -26 | 16% | 10.7%
8 | CC(C)c1cc(C(C)C)c(O)c(C([O-])[O-])c1.CC(C)c1cc(C(C)C)c(O)c(C([O-])[O-])c1.CC(C)c1cc(C(C)C)c(O)c(C([OH2+])[OH2+])c1.CC(C)c1cc(C(C)C)c(O)c(C([OH2+])[OH2+])c1.[Cu+2].[Cu+2].[OH3+].[OH3+] | 3 | 12% | 53.2%
9 | CCc1ccc(NS(=O)(=O)c2ccccc2)c([N+](=O)[O-])c1 | 0 | 20% | 47.5%
10 | Cc1ccc2ccc3cccc4ccc1c2c34 | -3 | 6% | 14.2%
11 | O=C(Cc1csc2[n+]1C(=O)/C(=C/c1ccc(Cl)cc1)S2)Nc1ccccc1 | 42 | 98% (active) | 98.5% (active)
12 | BrCc1cccc2ccc3cccc(CBr)c3c12 | -15 | 21% | -24%
13 | OC(COc1cccc2ccccc12)CN1CCOCC1 (configuration not stated) | 14 | 59% | 73.5% (active)
14 | S=C(Nc1ccc(Cl)cc1)SC1CCCCC1 | -6 | 31% | 87.7% (active)

From PubChem BioAssay (NCI)
